Reference: paper PMC7862700, “An all-to-all approach to the identification of sequence-specific readers for epigenetic DNA modifications on cytosine”

Tests used:
Test in all cases: DAPPL (digital affinity profiling via proximity ligation, sequencing); 10 mM Tris-HCl pH 7.5, 50 mM NaCl, 1 mM DTT, 4% glycerol, room temperature, 30 min; GST-TFs on glutathione beads, 16-mer random dsDNA library, 0.1% formaldehyde crosslink after washing; high values mean tight binding
Conditions in all cases: protein: recombinant; tags: N-terminal GST; dsDNA, one strand shown
FLI1 = molecular target: T1, FLI1 (Homo sapiens, UniProt Q01543 1-452)
T1 sequence: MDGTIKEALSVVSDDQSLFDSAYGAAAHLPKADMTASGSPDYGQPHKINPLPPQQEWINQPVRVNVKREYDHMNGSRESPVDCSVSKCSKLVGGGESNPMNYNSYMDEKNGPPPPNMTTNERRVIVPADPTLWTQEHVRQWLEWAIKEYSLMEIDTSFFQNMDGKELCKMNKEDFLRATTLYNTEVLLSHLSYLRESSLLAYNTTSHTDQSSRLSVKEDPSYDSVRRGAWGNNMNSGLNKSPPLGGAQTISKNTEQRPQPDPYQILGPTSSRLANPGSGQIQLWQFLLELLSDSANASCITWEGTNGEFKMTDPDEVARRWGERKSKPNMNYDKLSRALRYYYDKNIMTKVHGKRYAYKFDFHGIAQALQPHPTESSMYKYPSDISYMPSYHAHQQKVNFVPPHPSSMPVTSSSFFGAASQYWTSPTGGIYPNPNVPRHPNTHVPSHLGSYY
Summary of the method: (§1)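 A tag-only sample was pooled with DNA-barcoded human transcription factors that had been expressed in yeast as GST fusions and captured on glutathione beads. The pools were incubated for 30 min at room temperature with 200 nmole of a random double-stranded 16-mer DNA library in Tris/NaCl/DTT/glycerol buffer, then washed, crosslinked with 0.1% formaldehyde, proximity-ligated (BsaI/T4 ligase, 1 h, 37 °C), PCR-amplified and sequenced on an Illumina NextSeq500. Binding signal is each hexamer's read frequency for a factor divided by its frequency for the tag-only sample.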

ELK1 = molecular target: T2, ELK1 (Homo sapiens, UniProt P19419 1-428)
T2 sequence: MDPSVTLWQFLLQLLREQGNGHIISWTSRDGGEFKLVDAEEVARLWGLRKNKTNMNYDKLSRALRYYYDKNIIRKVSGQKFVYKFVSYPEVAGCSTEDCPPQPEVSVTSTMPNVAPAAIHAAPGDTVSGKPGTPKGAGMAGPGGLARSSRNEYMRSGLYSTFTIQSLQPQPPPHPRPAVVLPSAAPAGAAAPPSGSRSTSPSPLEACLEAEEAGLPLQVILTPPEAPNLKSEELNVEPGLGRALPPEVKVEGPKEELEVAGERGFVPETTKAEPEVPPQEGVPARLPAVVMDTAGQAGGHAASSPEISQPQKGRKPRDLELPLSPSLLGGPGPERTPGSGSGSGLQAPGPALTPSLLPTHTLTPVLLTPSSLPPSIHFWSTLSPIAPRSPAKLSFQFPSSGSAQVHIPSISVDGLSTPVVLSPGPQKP
Summary of the method: as §1

GABPA = molecular target: T3, GABPA (Homo sapiens, UniProt Q06546 1-454)
T3 sequence: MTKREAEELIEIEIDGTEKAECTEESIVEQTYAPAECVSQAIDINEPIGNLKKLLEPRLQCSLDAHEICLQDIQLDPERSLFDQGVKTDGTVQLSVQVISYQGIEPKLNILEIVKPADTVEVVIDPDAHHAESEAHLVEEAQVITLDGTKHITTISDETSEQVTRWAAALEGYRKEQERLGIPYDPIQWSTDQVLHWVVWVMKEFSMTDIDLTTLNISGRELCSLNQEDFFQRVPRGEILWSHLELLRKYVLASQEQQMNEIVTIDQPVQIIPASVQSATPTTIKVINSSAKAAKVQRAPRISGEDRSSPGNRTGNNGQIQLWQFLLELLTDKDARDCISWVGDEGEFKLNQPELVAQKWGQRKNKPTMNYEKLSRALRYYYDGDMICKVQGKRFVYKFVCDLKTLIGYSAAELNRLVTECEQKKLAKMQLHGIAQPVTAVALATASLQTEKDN
Summary of the method: as §1

ERG = molecular target: T4, ERG (Homo sapiens, UniProt P11308 1-479)
T4 sequence: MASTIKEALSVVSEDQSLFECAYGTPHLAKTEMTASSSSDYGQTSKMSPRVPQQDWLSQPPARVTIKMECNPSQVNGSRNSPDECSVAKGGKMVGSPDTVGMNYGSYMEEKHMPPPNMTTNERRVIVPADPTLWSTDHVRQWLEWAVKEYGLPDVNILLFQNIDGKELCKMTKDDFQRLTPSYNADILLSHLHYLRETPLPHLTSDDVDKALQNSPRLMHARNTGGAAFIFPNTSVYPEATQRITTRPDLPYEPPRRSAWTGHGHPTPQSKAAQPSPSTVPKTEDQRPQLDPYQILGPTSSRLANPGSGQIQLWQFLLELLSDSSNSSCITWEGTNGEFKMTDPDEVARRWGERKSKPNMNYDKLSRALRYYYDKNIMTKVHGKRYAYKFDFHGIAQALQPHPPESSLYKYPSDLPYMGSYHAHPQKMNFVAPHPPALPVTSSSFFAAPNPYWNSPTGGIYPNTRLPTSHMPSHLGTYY
Summary of the method: as §1

ELF1 = ELF1 (Homo sapiens, UniProt P32519 1-619)
Summary of the method: as §1

EHF = molecular target: T5, EHF (Homo sapiens, UniProt Q9NZC4 1-300)
T5 sequence: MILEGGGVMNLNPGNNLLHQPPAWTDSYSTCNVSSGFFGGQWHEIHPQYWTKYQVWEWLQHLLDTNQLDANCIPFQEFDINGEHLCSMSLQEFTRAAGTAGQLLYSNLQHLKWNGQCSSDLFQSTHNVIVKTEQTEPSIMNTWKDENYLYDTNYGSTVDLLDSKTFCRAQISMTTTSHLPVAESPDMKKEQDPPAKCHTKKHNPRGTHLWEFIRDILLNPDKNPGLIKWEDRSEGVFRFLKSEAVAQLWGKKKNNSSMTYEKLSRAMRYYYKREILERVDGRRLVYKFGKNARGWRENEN
Summary of the method: as §1

SPI1 = SPI1 (Homo sapiens, UniProt P17947 1-270)
Summary of the method: as §1

SPIB = SPIB (Homo sapiens, UniProt Q01892 1-262)
Summary of the method: as §1

ELK3 = molecular target: T6, ELK3 (Homo sapiens, UniProt P41970 1-407)
T6 sequence: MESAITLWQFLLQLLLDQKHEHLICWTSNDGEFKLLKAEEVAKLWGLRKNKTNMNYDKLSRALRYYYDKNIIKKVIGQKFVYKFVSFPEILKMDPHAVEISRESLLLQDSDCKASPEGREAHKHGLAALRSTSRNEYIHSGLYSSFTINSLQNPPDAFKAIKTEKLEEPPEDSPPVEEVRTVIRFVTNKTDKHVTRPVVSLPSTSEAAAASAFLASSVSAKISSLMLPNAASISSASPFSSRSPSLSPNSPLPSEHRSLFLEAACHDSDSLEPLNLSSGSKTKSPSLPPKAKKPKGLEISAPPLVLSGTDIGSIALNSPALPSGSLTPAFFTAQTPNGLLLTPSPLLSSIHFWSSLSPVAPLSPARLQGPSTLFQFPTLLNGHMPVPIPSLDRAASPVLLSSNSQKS
Summary of the method: as §1

Chain of ELF1 (P32519 whole entry): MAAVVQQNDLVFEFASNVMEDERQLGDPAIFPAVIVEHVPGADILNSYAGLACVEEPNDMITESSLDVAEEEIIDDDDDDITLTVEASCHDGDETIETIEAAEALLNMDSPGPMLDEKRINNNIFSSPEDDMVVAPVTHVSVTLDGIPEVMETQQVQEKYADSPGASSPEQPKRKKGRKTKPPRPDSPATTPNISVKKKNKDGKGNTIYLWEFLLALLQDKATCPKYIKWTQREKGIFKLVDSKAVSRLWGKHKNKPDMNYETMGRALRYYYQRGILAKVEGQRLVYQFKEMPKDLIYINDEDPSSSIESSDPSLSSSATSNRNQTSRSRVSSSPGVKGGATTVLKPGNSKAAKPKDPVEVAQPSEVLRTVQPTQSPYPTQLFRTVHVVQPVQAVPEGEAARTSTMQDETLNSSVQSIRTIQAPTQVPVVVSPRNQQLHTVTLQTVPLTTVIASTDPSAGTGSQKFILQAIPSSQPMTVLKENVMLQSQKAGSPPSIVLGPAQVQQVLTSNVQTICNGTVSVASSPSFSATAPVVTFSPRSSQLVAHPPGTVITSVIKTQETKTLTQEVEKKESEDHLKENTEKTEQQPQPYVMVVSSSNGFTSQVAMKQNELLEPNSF
Chain of SPIB (Q01892 whole entry): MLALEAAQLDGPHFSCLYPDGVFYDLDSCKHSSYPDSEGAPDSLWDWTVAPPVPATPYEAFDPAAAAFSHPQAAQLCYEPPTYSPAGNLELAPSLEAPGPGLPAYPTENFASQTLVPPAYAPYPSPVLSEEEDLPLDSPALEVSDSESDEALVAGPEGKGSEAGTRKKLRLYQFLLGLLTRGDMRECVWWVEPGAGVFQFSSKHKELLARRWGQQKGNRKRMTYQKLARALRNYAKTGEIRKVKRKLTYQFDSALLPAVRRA

Row | Sequence | binding signal (FLI1) | binding signal (ELK1) | binding signal (GABPA) | binding signal (ERG) | binding signal (ELF1) | binding signal (EHF) | binding signal (SPI1) | binding signal (SPIB) | binding signal (ELK3)
1 | GTTTTC | 1.19 fold enrichment (6-mer frequency, TF over GST control) | 1.2 fold enrichment (6-mer frequency, TF over GST control) | 1.23 fold enrichment (6-mer frequency, TF over GST control) | 1.24 fold enrichment (6-mer frequency, TF over GST control) | 1.15 fold enrichment (6-mer frequency, TF over GST control) | 1.28 fold enrichment (6-mer frequency, TF over GST control) | 1.17 fold enrichment (6-mer frequency, TF over GST control) | 1.2 fold enrichment (6-mer frequency, TF over GST control) | 1.23 fold enrichment (6-mer frequency, TF over GST control)
2 | GCTCAG | 1.16 fold enrichment (6-mer frequency, TF over GST control) | 1.17 fold enrichment (6-mer frequency, TF over GST control) | 1.24 fold enrichment (6-mer frequency, TF over GST control) | 1.18 fold enrichment (6-mer frequency, TF over GST control) | 1.21 fold enrichment (6-mer frequency, TF over GST control) | 1.11 fold enrichment (6-mer frequency, TF over GST control) | 1.07 fold enrichment (6-mer frequency, TF over GST control) | 1.12 fold enrichment (6-mer frequency, TF over GST control) | 1.11 fold enrichment (6-mer frequency, TF over GST control)
3 | CTTACC | 1.21 fold enrichment (6-mer frequency, TF over GST control) | 1.22 fold enrichment (6-mer frequency, TF over GST control) | 1.26 fold enrichment (6-mer frequency, TF over GST control) | 1.24 fold enrichment (6-mer frequency, TF over GST control) | 1.24 fold enrichment (6-mer frequency, TF over GST control) | 1.17 fold enrichment (6-mer frequency, TF over GST control) | 1.34 fold enrichment (6-mer frequency, TF over GST control) | 1.32 fold enrichment (6-mer frequency, TF over GST control) | 1.26 fold enrichment (6-mer frequency, TF over GST control)
4 | GCGGAA | 1.37 fold enrichment (6-mer frequency, TF over GST control) | 1.33 fold enrichment (6-mer frequency, TF over GST control) | 1.29 fold enrichment (6-mer frequency, TF over GST control) | 1.46 fold enrichment (6-mer frequency, TF over GST control) | 1.28 fold enrichment (6-mer frequency, TF over GST control) | 1.52 fold enrichment (6-mer frequency, TF over GST control) | 2.18 fold enrichment (6-mer frequency, TF over GST control) | 1.49 fold enrichment (6-mer frequency, TF over GST control) | 1.37 fold enrichment (6-mer frequency, TF over GST control)
5 | GAAATG | 1.52 fold enrichment (6-mer frequency, TF over GST control) | 1.61 fold enrichment (6-mer frequency, TF over GST control) | 1.55 fold enrichment (6-mer frequency, TF over GST control) | 1.73 fold enrichment (6-mer frequency, TF over GST control) | 1.54 fold enrichment (6-mer frequency, TF over GST control) | 1.65 fold enrichment (6-mer frequency, TF over GST control) | 1.67 fold enrichment (6-mer frequency, TF over GST control) | 1.6 fold enrichment (6-mer frequency, TF over GST control) | 1.6 fold enrichment (6-mer frequency, TF over GST control)
6 | CACCAT | 1.2 fold enrichment (6-mer frequency, TF over GST control) | 1.16 fold enrichment (6-mer frequency, TF over GST control) | 1.06 fold enrichment (6-mer frequency, TF over GST control) | 1.08 fold enrichment (6-mer frequency, TF over GST control) | 1.14 fold enrichment (6-mer frequency, TF over GST control) | 1.12 fold enrichment (6-mer frequency, TF over GST control) | 1.03 fold enrichment (6-mer frequency, TF over GST control) | 1 fold enrichment (6-mer frequency, TF over GST control) | 1.22 fold enrichment (6-mer frequency, TF over GST control)
7 | GTTATG | 1.07 fold enrichment (6-mer frequency, TF over GST control) | 1.17 fold enrichment (6-mer frequency, TF over GST control) | 1.16 fold enrichment (6-mer frequency, TF over GST control) | 1.19 fold enrichment (6-mer frequency, TF over GST control) | 1.12 fold enrichment (6-mer frequency, TF over GST control) | 1.2 fold enrichment (6-mer frequency, TF over GST control) | 1.18 fold enrichment (6-mer frequency, TF over GST control) | 1.12 fold enrichment (6-mer frequency, TF over GST control) | 1.06 fold enrichment (6-mer frequency, TF over GST control)
